The experiment is described as follows: HBEC Cell Viability Secondary Assay for qHTS Assay for Epigenetic Modulators. The following applies: HBEC normal bronchial cells viability, ATP luminescence, 72 h. From the text: NIH Molecular Libraries Screening Centers Network [MLSCN] NIH Chemical Genomics Center [NCGC] MLSCN Grant: 1 X01 MH079860-01 Assay Provider: Elisabeth D. Martinez, University of Texas SW Medical Center NCGC Assay Overview: This secondary assay characterizes selected actives identified in the qHTS of the Locus Derepression (LDR) assay (PubChem AID 1865). The LDR assay detects the derepression of a GFP reporter that is stably integrated in a region of the genome of murine c127i mammary cells that is presumably silenced. Compounds that cause derepression of the locus to express GFP are identified by enumerating GFP positive cells using a laser-scanning microplate cytometer. […] Cell viability was measured using a luminescence-based detection reagent that measures cellular ATP levels.
NCGC Assay Protocol Summary HBEC cells were seeded at 125 cells/5 uL/well in white, solid bottom, 1536 well plates (Greiner). […] Plates were incubated 72 hours at 37deg C and 5% CO2, then 3.5 uL/well CellTiter-Glo(R) (Promega) detection reagent was added, plates were incubated at ambient temperature for 10 minutes and luminescence was measured by a ViewLux (Perkin Elmer) reader. […] A quantitative high-throughput screen identifies potential epigenetic modulators of gene expression. […] A quantitative high-throughput screen identifies potential epigenetic modulators of gene expression. […]

Inconclusive results are not listed. Calls of active or inactive are those of the source. The call rests on the fitted dose curve; in most records, active means well fitted cell-killing curve with a large enough effect; inconclusive means small, poorly fitted or top-dose-only effect; inactive means flat fitted curve, though single readings scatter.

In the case of `O=C1NC(=O)N(CCc2ccc(F)cc2)C(=O)/C1=C/C=C/c1ccccc1`, the Potency is 7.91 µM (active).

For `COc1ccc(OC)c(N2C(=O)NC(=O)/C(=C\c3ccc([N+](=O)[O-])s3)C2=O)c1`, the Potency is 28.1 µM (active).

Source of the values: PubChem BioAssay AID493066 (National Center for Advancing Translational Sciences (NCATS), 2011).
